Compound activity: PubChem BioAssay, National Center for Advancing Translational Sciences (NCATS)
AmpC detergent: blocks E. coli AmpC beta-lactamase in detergent assay. P00811. AmpC hydrolysis of nitrocefin, absorbance 480 nm, 0.01% Triton. Potency, µM (titrated, usually from 114 µM), without a hit: at the top dose activity change, negative = inhibition, usual class: inhibitors. hit rate 0.041% among 370,000. AID 485294;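 also: potency is read from the fitted curve at half-maximal effect; 0% = no-compound wells and -100% = no-enzyme wells; nearly all actives have a fitted effect of over 25% in size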
Target sequence (P00811 whole entry, looked up): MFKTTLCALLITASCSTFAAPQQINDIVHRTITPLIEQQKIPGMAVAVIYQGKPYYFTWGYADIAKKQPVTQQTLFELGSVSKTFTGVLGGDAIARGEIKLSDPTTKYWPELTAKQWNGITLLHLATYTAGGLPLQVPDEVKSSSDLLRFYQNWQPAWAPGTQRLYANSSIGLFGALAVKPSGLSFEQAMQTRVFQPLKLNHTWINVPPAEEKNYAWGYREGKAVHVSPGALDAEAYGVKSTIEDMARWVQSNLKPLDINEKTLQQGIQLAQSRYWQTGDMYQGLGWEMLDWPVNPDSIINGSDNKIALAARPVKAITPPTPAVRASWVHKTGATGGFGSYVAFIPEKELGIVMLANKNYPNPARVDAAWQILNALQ
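AmpC (5.3 nM in the dispensed reagent) in 20 mM phosphate pH 7.0 with 0.01% (detergent screen) or 0.0001% Triton X-100 was preincubated with compounds for 15 min at room temperature. Nitrocefin was then added from an 800 uM solution, and hydrolysis was followed at 480 nm.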
HCMV antiviral: human cytomegalovirus inhibition | HFF cells, HCMV-luciferase reporter, 72 h; active compounds read low | activity change, negative = inhibition, % at 57.5 µM | hit rate 4.5% among 410,000; in the data active = activity change below about -60%; inconclusive = no clear call, values can overlap the other calls; inactive = above about -39%
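Cell-based, HFFs, 1000 cells/well, 16 h 37C; cpds in DMSO + HCMV-luc, MOI 1 PFU/cell; 72 h 37C; OneGlo luminescence after 5 min RT; norm. to buffer vs Salinomycin 10uM.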
AmpC no deterg: AmpC beta-lactamase inhibition without detergent; AmpC nitrocefin hydrolysis, absorbance 480 nm, 0.0001% Triton; Potency, µM (series often up to 57.1 µM), for inactives: top-dose activity change, negative = inhibition, hits mostly inhibitors; hit rate 0.52% among 330,000; AID 485341;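 also: potency is read from the fitted curve at half-maximal effect; plate controls were no compound for no effect and no enzyme for full effect; nearly all actives have a fitted effect of over 20% in size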
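20 mM phosphate pH 7.0 + 0.01% (detergent screen) or 0.0001% Triton X-100; 5.3 nM AmpC reagent; cpd preinc 15 min RT; nitrocefin (800 uM stock) to start; A480 q20 s × 4 min; Activity was normalised to no-enzyme and no-compound control wells.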
FMDV antiviral: foot and mouth disease virus antiviral activity. FMDV antiviral cell-based qHTS. Potency, µM (titrated, usually from 57.9 µM), for inactives: at the highest dose activity change, negative = inhibition, usual class: inhibitors. hit rate 1.2% among 410,000. AID 1159524; calls by dose curve; tested in HEK293T cells; also: read-out not given here; potency is read from the fitted curve at half-maximal effect; nearly all actives have a fitted effect of over 45% in size
HCV inhibitor: blocks hepatitis C virus; Huh7.5.1 HCVcc-Cre infection, luciferase reporter, 44 h; Potency, µM (doses to about 41.8 µM), inactives show at the top dose activity change, negative = inhibition, usual class: inhibitors; hit rate 3.4% among 340,000; also: potency is read from the fitted curve at half-maximal effect
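Luciferase read-out (15 sec integration) after a 15 min room-temperature substrate step quantifies HCVcc-Cre infection. Cells, 1,000 per well, had compound added 4 h post-plating, then virus at ~0.5 moi, and were cultured 44 h.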
* = called active by the depositor; ? = inconclusive; nt = no result shown; [ ] = remark or other dose. Compounds with a hit are over-represented: about 7.3% of the library has one in this group of screens. Unless noted, calls follow the shape of the dose curve; as a rule, active = well fitted curve in the direction sought with a large enough effect; inconclusive = small, poorly fitted or top-dose-only effect, or another doubt; inactive = no such curve, though single readings can be large; an effect the other way counts as inactive or inconclusive. Unless noted, % is scaled to controls: 0 for no effect and ±100 for the full control effect.

SMILES | AmpC detergent | HCMV antiviral | AmpC no deterg | FMDV antiviral | HCV inhibitor
C=CCn1c(O)c(N=NC(=S)Nc2ccccc2F)c2ccccc21 | -1% | -93* | ? | -18% | 10µM*
CN(C)Cc1c(C(C)(C)O)[nH]c2cc(F)ccc12 | nt | -7 | nt | nt | nt
Cc1ccc(S(=O)(=O)c2c(C(=O)c3ccccc3)cnc3cc4c(cc23)OCCO4)cc1 | -5% | -99* | -3% | 13% | -3%
O=C(Nc1ccccc1)c1cc2ccccc2s1 | nt | -18 | nt | 9% | ?
Cc1cccn2c(=O)cc(COc3cccc(NC(=O)c4ccccc4F)c3)nc12 | 15% | -91* | nt | -29% | nt
O=C(O)Cc1c(C(=O)O)nnn1-c1cccc(C(F)(F)F)c1 | 3% | -3 | -24% | -10% | 8%
COc1cccc(-c2cc(C(=O)Nc3c(C)nn(Cc4ccccc4)c3C)no2)c1 | -7% | ? | 122% | -14% | 10µM*
CN(Cc1ccc(C#CCCO)cc1)CC1CCCN(CCc2ccc(Cl)cc2)C1 (centres undefined) | -14% | -7 | 84% | -17% | -4%
Cc1cnn(-c2nc(-c3ccccc3)cc(-c3ccccc3)n2)c1 | 10% | ? | -14% | 6% | 7.9µM*
COc1ccc(CN(C)CC(=O)Nc2sc3c(c2C#N)CCC3)cc1OC | -4% | 10 | -6%[11.4 µM] | -6% | 11µM*
O=[N+]([O-])c1cc(F)cc(F)c1Nc1ccc(F)cc1 | nt | -3 | nt | -20% | 5%
N#CCC(=O)Nc1ccc(C(=O)OCC(=O)Nc2cccc(C(F)(F)F)c2)cc1 | ? | -30 | 16µM* | 9% | 7%
CN1CCN(c2nc3c(c(=O)[nH]c(=O)n3C)n2Cc2cccc(Br)c2)CC1 | -5% | -19 | 0% | -14% | 6%
CN(C)CC(C(=O)c1ccccc1)c1ccccc1 (centres undefined) | ? | ? | -22% | 18µM* | ?
CC(C)c1cc(NC(=O)CCl)on1 | ? | -11 | -13%[11.4 µM] | ? | -2%
COc1cccc(/C=C/C(=O)OCC(=O)Nc2ccccc2Sc2ccccc2)c1 | -6% | -65* | -32% | -6% | 10%
CN(CC(=O)NNC(=O)Cc1ccccc1F)S(=O)(=O)c1ccc(Cl)cc1 | -10% | 14 | -10% | -24% | 11%
Cc1ccc(OCC(=O)N2N=C(C(F)(F)F)CC2(O)C(C)(C)C)cc1C (centres undefined) | -5% | -91* | 13% | ? | -25%
CNc1nc(Nc2ccc(C)cc2C)c2sccc2n1 | nt | -63* | nt | ? | nt
COc1ccc(-c2nc3cc(F)ccc3cc2CN(C(=O)c2cccs2)C2CC2)cc1 | nt | nt | nt | -11% | nt
COc1cc2ccccc2cc1C(=O)Nc1ccc2oc(-c3ccc(F)cc3Cl)nc2c1 | 2% | 32 | nt | 35% | nt
CCc1c(C)sc(NC(=O)c2cc(-c3ccc(OC)cc3)on2)c1C#N | 17% | 26 | nt | -12% | nt
C=CC[C@@H](CC(=O)N(CCO)Cc1ccccc1)C(=O)N[C@H](COC(=O)[C@@H](CC=C)Cc1ccc(F)cc1)c1ccccc1 | nt | 24 | 101% | ? | 11µM*
Cc1ccc(Cn2cc(C(=O)c3ccc4c(c3)OCO4)c(=O)c3cc(C)ccc32)cc1 | ? | -26 | nt | -19% | nt
S=c1sc2c(Cl)ncnc2n1-c1ccccc1 | 4% | 24 | -17% | ? | 4µM*
SMILES | AmpC detergent | HCMV antiviral | AmpC no deterg | FMDV antiviral | HCV inhibitor
Cc1ccccc1OCC(=O)NNC(=O)c1ccc2c(=O)n3c(nc2c1)CCC3 | -11% | -8 | 0% | -17% | 6%
COc1cccc(CNC(=O)c2cc(C3CC3)nc3c2cnn3C(C)C)c1 | ? | 0 | 12% | -4% | ?
Cc1c(C(=O)Nc2ccc(F)cc2)nnn1-c1cccc(C(F)(F)F)c1 | 0% | -88* | -22% | -16% | ?
CCc1ccc(N(CC)C(=O)c2ccc3c(=O)n4c(nc3c2)CCCCC4)cc1 | 12% | -21 | nt | 40µM* | nt
CCOC(=O)Cc1ccc(Nc2nc(NCc3ccccc3)nc3ccsc23)cc1 | nt | 23 | nt | 28µM* | nt
Cc1ccc(S(=O)(=O)CCc2nc3ccccc3[nH]2)cc1C | 8% | -27 | -4% | 12% | -6%
Cc1nc(Nc2nc(CSc3ccc(Cl)cc3)cc(=O)[nH]2)nc2ccccc12 | 4% | -17 | -15% | -15% | 5%
O=C(c1cnn(-c2nccc(-c3ccco3)n2)c1C1CC1)N1CCCCC1c1cccnc1 (centres undefined) | nt | nt | nt | -12% | nt
O=S(=O)(/C=C/c1ccccc1)N1CCOCC1 | 2% | 10 | -2% | -4% | 5%
COc1cccc2c1cc1c(=O)n(CC(=O)NCCCN3CCN(C)CC3)nc(C)n12 | 1% | 54 | -9% | 3% | -1%
COc1cc2c(c(OC)c1OC)-c1ccc(N(C)CC(OC)OC)c(=O)cc1[C@@H](NC(C)=O)CC2 | -12% | -87* | 64% | -1% | 22%
COCCCN1C(=O)c2ccc(C(=O)Nc3ccc(C)cc3C)cc2C1=O | -6% | -92* | -8% | 14% | -1%
CCOC(=O)C1CCCN(C(=O)c2cc(S(=O)(=O)N3CCCCC3)ccc2Cl)C1 (centres undefined) | -14% | -16 | 19% | ? | ?
C/C(N)=C(/C#N)C(=O)CSc1nc2cc(Cl)ccc2s1 | -9% | -20 | ? | -27% | 8.9µM*
COC(=O)c1cc2ccccn2c2c(C(=O)OC)c(C(=O)OC)cc1-2 | -13% | 46 | -15% | ? | ?
CC(=O)c1ccc(NC(=O)c2ccc3c(=O)n4c(nc3c2)CCCCC4)cc1 | -6% | -31 | 25% | ? | ?
Cc1ccc2cc3c(nc2c1)N(c1ccccc1)CC3 | ? | ? | -24% | 8% | ?
COc1cccc(-c2nc(NC(C)(C)C)c3ccccc3n2)c1O | ? | 11 | 0% | 25µM* | ?
O=C(Nc1ccon1)c1ccc(Cl)c(S(=O)(=O)N2CCCCC2)c1 | -3% | nt | -21% | -11% | -25%
COCCNc1nc(-c2ccc(OC)cc2)c(-c2ccc(OC)cc2)s1 | ? | -69* | -14%[11.4 µM] | -22% | ?
C=C(C(=O)c1ccccc1)C(NC(C)(C)C)c1ccccc1 (centres undefined) | nt | -98* | nt | 10µM* | 3.5µM*
CC(C)CCNC(=O)c1ccc2c(c1)N(Cc1ccccc1)C(=O)CS2=O (centres undefined) | ? | -15 | ? | -12% | ?
